Bioassay records: PubChem BioAssay, The Scripps Research Institute Molecular Screening Center
Sampled rows, rich in hits. Any-hit rate of the full collection: about 3.4%.
TEAD-YAP block – TEAD-YAP interaction inhibition, primary screen, TEAD-YAP interaction inhibitor project, luminescence, HEK-TIYL cells; AID 1259422, 2018; inhibition, % at 9.12 µM; 640,000 compounds, 1.4% hits; TEAD-Gal4/YAP UAS-luciferase luminescence; in the data active = inhibition above about 32%
GPR151 ag – activators of human GPR151, primary screen, cell-based, PathHunter beta-arrestin, luminescence | G-protein coupled receptor 151 (Homo sapiens), Q8TDV0 | PathHunter beta-arrestin GPR151 cells | activation, % at 11.2 µM | 650,000 compounds, 1% hits | AID 1508602, 2020; in the data active = activation above about 4.9%
Target sequence (Q8TDV0 whole entry, looked up): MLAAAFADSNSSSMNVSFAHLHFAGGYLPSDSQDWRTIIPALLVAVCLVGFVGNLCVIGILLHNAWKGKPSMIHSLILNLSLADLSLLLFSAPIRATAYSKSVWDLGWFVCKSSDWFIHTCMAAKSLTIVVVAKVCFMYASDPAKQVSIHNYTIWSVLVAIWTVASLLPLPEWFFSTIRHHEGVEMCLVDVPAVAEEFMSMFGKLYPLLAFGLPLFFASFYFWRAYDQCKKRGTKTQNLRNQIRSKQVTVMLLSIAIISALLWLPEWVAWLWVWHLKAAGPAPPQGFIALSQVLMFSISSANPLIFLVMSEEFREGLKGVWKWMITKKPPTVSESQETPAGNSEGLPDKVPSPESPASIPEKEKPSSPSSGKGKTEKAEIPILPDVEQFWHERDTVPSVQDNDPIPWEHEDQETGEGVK
MITF inh – MITF inhibitors, primary screen, biochemical, AlphaScreen, human; Microphthalmia-associated transcription factor (Homo sapiens), O75030; AlphaScreen MITF homodimerization, bead proximity signal; inhibition, % at 2.6 µM; 650,000 compounds, 0.91% hits; in the data active = inhibition above about 50%
FBW7 activator – FBW7 E3 ligase activators, primary screen, biochemical, AlphaScreen, human; AlphaScreen FBW7–phospho-cyclin E peptide binding, activator screen; normalized activity (activation), % at 26.1 µM; 650,000 compounds, 0.13% hits; AID 1259310, 2017; in the data active = normalized activity above about 1.9%;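 note: purified mutant Fbw7 with reduced substrate affinity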
GPR151 confirm – GPR151 activators, triplicate retest, confirmation, cell-based, PathHunter beta-arrestin, luminescence. GPR151 PathHunter beta-arrestin cells, 90 min; % of EA-reagent control over plate median. 6,700 tested, under 10 active. shares compounds with GPR151 ag. activation, % at 11.2 µM;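 active = mean percent activation across replicates above the confirmation screen cutoff of 4.91%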
GPR119 counter – GPR119 activators in beta-arrestin cells, counter-screen for GPR151 activator project, cell-based, PathHunter beta-arrestin, luminescence, triplicate | 90 min; 0 = compound-well median, 100 = enzyme-acceptor control | shares compounds with GPR151 ag | 6,700 compounds, 0.3% hits | activation, % at 11.2 µM | AID 1508611, 2020;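 active = mean percent activation in the counterscreen above 29.09%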;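 note: counterscreen on off-target GPR119 to flag nonselective hits from the GPR151 activator screen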
Numbers stand for hits; . = inactive; / = not tested or not shown; ! = not active in a repeat.

SMILES | TEAD-YAP block | GPR151 ag | MITF inh | FBW7 activator | GPR151 confirm | GPR119 counter
COc1ccc(-c2noc(CN(C(=O)c3ccc(OC)c([N+](=O)[O-])c3)C(C)C)n2)cc1 | . | . | . | . | / | /
Cc1cccc(N2CCN(c3ncnc4c3c(-c3ccccc3)cn4-c3cccc(Cl)c3)CC2)c1C | . | 6.1 | . | . | . | .
CCOc1ccc(NC(=O)Cn2c(-n3nc(C)cc3C)nc(C)cc2=O)cc1 | . | 9.1 | . | . | . | .
Cc1ccc(S(=O)(=O)N2CCN(C(=O)CC(C)(C)C)CC2)cc1 | . | . | . | . | / | /
O=C(Cn1ccc([N+](=O)[O-])n1)NCc1cccnc1 | . | 8.9 | . | . | . | .
COc1ccc(C(=O)N/C(=C/c2cccc([N+](=O)[O-])c2)C(=O)Nc2cc(Cl)ccc2C)c(Cl)c1 | . | 12 | . | . | . | .
Brc1c(OCc2nc(-c3cccnc3)no2)ccc2ccccc12 | . | 7.1 | . | . | . | .
O=C(Cc1cc(=O)[nH]c(=O)[nH]1)NCc1ccc2c(c1)OCO2 | . | 8.6 | . | . | . | .
COc1ccc(CCNS(=O)(=O)c2ccc(S(=O)(=O)N3CCOCC3)cc2)cc1 | . | 5.6 | . | . | . | .
Nc1nc2ccc(Oc3ccccc3)cc2s1 | . | 8.9 | . | . | . | .
Cc1ccc(-c2nc3cc(NC(=O)c4cccc([N+](=O)[O-])c4)ccc3o2)cc1 | . | . | . | . | / | /
CCCOc1ccc(/C(O)=C2/C(=O)C(=O)N(CCN(C)C)C2c2ccc(C(C)(C)C)cc2)c(C)c1 (stereo unspecified) | . | . | . | . | / | /
N#Cc1cc2c(nc1SCc1ccc([N+](=O)[O-])cc1)CCCCC2 | . | 6.1 | . | . | . | .
O=C(c1oc2ccccc2c1N1CCCCC1)N1CCCCC1 | . | 5.0 | . | . | . | .
NS(=O)(=O)c1ccc(CCNC(=O)CN2C(=O)C3C4C=CC(C4)C3C2=O)cc1 (stereo unspecified) | . | 8.1 | . | . | . | .
NC(=O)c1cncc(-c2cccc3c2OC(CNC(=O)Cn2c(=O)oc4ccccc42)C3)c1 (stereo unspecified) | . | . | . | . | / | /
Cc1cc(C)c2c(N)c(-c3nc4ccccc4[nH]3)sc2n1 | . | . | . | . | / | /
Cc1nnc(SCC(=O)NC2CCCCC2)s1 | . | . | . | . | / | /
Cc1ccccc1C1N2CC3(C(C)C)CN1CC(C(C)C)(C2)C3=O (stereo unspecified) | . | . | . | . | / | /
Cc1cc(C)n(-c2cccc(CN(C)C(=O)Cn3nnnc3CN3CCC(C)CC3)c2)n1 | . | 5.7 | . | . | . | .
CN(C)C(C(=O)NC1CCCC1)c1ccc(Cl)cc1 (stereo unspecified) | . | 6.0 | . | . | . | .
O=C(CSc1ccc(F)cc1)Nc1cc(Cl)ccc1O | . | 6.4 | . | . | . | .
O=C(c1ccc2c(c1)OCCO2)N1CCN(c2nc3ccc(Cl)cc3s2)CC1 | . | . | . | . | / | /
CCOc1cc2c(C#N)c(N3CCOCC3)nc(N)c2c(N)n1 | . | . | . | . | / | /
O=C1C(=Cc2ccccc2I)C(=O)c2ccccc21 | . | . | . | . | / | /
SMILES | TEAD-YAP block | GPR151 ag | MITF inh | FBW7 activator | GPR151 confirm | GPR119 counter
COc1cccc(CN2CCN(Cc3cn(C)nc3C)CC2CCO)c1 (stereo unspecified) | . | 5.8 | . | . | . | .
O=C(Oc1ccc([N+](=O)[O-])cc1)c1ccc(N2C(=O)C3C4CCC(C4)C3C2=O)cc1 (stereo unspecified) | . | 7.5 | . | . | . | .
C#CCN1CCc2cc(OC)c(OC)cc2C1C (stereo unspecified) | . | 6.4 | . | . | . | .
CC(C(=O)Nc1cccc(C(F)(F)F)c1)N(c1ccc(Cl)cc1)S(C)(=O)=O (stereo unspecified) | . | 6.8 | . | . | . | .
COC(=O)C1=C(C)N(C)C(C)=C(C(=O)OC)C1c1ccc(F)c(Br)c1 | . | 5.2 | . | . | . | .
COc1ccccc1Nc1nc(NCc2ccco2)c2ccccc2n1 | . | . | . | . | / | /
CCNC(=O)C(=O)NCc1cccs1 | . | 4.9 | . | . | . | .
O=C(CSc1nc2ccccc2c(=O)n1NC(=O)c1ccccc1)c1ccc(Br)cc1 | . | . | . | . | / | /
O=C(Nc1ccc(F)c(F)c1)c1ccco1 | . | . | . | . | / | /
C=CCC(O)(CC=C)C(C)NC(=O)C1CC(Cc2cccc(Cl)c2)=NO1 (stereo unspecified) | . | 11 | . | . | . | .
COc1cccc(C(=O)Nc2ccc(O)c(C(=O)O)c2)c1 | . | . | . | . | / | /
COc1ccc(OC)c(CN2CCN(c3ccccn3)CC2)c1 | . | . | . | . | / | /
COc1ccc(C2C(C(=O)OC(C)C)=C(C)N=c3s/c(=C/c4cn(C)c5ccccc45)c(=O)n32)cc1 (stereo unspecified) | . | . | . | . | / | /
Cn1c(=O)[nH]c(=O)c2c1nc(SCc1c(F)cccc1Cl)n2Cc1ccccc1 | . | . | . | . | / | /
O=C(CSc1nccc(=O)[nH]1)Nc1nccs1 | . | 6.5 | . | . | . | .
CC(C)N1CCC(=NNc2ccc(S(=O)(=O)N3CCOCC3)cc2[N+](=O)[O-])CC1 | . | . | . | . | / | /
O=C1CCCN1CCn1cnc2c(NCCO)nc(Nc3ccc(N4CCOCC4)cc3)nc21 | . | 5.6 | . | . | . | .
N#Cc1c(C(Cl)(Cl)Cl)nc(=O)n2nc(N3CCOCC3)n(-c3ccccc3)c12 | . | . | . | . | / | /
O=C(N/N=C/c1ccc(Oc2ccc([N+](=O)[O-])cn2)cc1)c1cccc([N+](=O)[O-])c1 | . | 5.0 | . | . | . | .
Cc1ccc2occ(/C=C/C(=O)c3ccc(O)cc3)c(=O)c2c1 | . | . | . | . | / | /
CC(C)(C)c1ccc(-c2ccc(OCCN3CCOCC3)nc2)cc1 | 58 | 5.8 | . | . | . | .
O=C1OC(c2cccc([N+](=O)[O-])c2)=N/C1=C\c1ccccc1 | . | . | . | . | / | /
CCCS(=O)(=O)c1ncc(Cl)c(C(=O)Nc2ccc(CC)cc2)n1 | . | . | . | . | / | /
COC(=O)c1ccccc1NC(=O)C/C(C)=N/NC(=O)CC#N | . | . | . | . | / | /
CCn1c(Cc2ccccc2)nnc1SCC(=O)N1CCCCC1 | . | 6.3 | . | . | . | .
CCC(C(=O)Nc1ccc(F)cc1)n1c2ccccc2c2nc(=O)cc(C)n21 (stereo unspecified) | . | 5.3 | . | . | . | .
